Here are results for 9 compounds from PubChem BioAssay.

Assay [1] in a line: compound effects on lung adenocarcinoma cell viability – A549, calcein-AM fluorescence, 48 h, basal, profiling panel (AID 1162). Also: test concentration not given here. The settings on record: higher = more signal.
Assay [2] is described as follows: compound effects on differentiated 3T3-L1 adipocyte viability – cell-based, 3T3-L1 adipocytes, calcein-AM fluorescence, 48 h, basal, profiling panel (AID 1163). Also: test concentration not given here. The settings on record: 3T3-L1 adipocytes viability, higher = more signal.
Assay [3] in a line: compound effects on hepatocellular carcinoma cell viability – HepG2, calcein-AM fluorescence, 48 h, basal, profiling panel (AID 1164). Also: test concentration not given here. As to conditions: higher = more signal.
Assay [4] in a line: compound effects on multiple myeloma cell viability – MM1S, calcein-AM fluorescence, 48 h, basal, profiling panel (AID 1165). Also: test concentration not given here. As to conditions: higher = more signal.
Assay [5] can be described thus: calcein-AM signal in unstimulated myeloma cells – cell-based, calcein-AM fluorescence, 48 h, PK04 Diversity Set, profiling panel (AID 1166).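 Also: cells grown under basal conditions without added stimulus; test concentration not given here.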 As to conditions: RPMI8226 myeloma viability, higher = more signal.
Assay [6] is described as follows: JC-1 mitochondrial signal, unstimulated HepG2 cells – cell-based, JC-1 fluorescence, 24 h, 100 nL compound, profiling panel (AID 1167). Also: test concentration not given here. As to conditions: HepG2 mitochondrial potential, higher = more signal.
The nature of assay [7]: JC-1 mitochondrial signal, unstimulated adipocytes – cell-based, JC-1 fluorescence, 3T3-L1 adipocytes, 24 h, 100 nL compound, profiling panel (AID 1168). Also: test concentration not given here. As to conditions: JC-1 mitochondrial fluorescence, higher = more signal, called active from +8 up or from −8 down.
Assay [8] in a line: JC-1 mitochondrial signal, unstimulated myeloma cells – cell-based, JC-1 fluorescence, RPMI8226, 24 h, 100 nL compound, profiling panel (AID 1169). Also: test concentration not given here. The settings on record: JC-1 mitochondrial potential fluorescence, higher = more signal.
A short description of assay [9]: JC-1 mitochondrial signal, unstimulated MM1S myeloma – cell-based, JC-1 fluorescence, 24 h, 100 nL compound, profiling panel (AID 1170). Also: test concentration not given here. As to conditions: MM1S mitochondrial potential, higher = more signal.
A short description of assay [10]: resazurin metabolic signal in A549 cells – cell-based, resazurin fluorescence, 24 h, PK04 Diversity Set, profiling panel (AID 1171). Also: test concentration not given here. The settings on record: A549 viability, higher = more signal, called active from +8 up or from −8 down.
A short description of assay [11]: resazurin metabolic signal in HepG2 cells – cell-based, resazurin fluorescence, 24 h, PK04 Diversity Set, profiling panel (AID 1172). Also: test concentration not given here. As to conditions: HepG2 viability, higher = more signal.
Assay [12] in a line: budding yeast growth changes without added modifier – OD600, strain BY4716, 24 h, basal condition, primary screen (AID 1173). The settings on record: S. cerevisiae BY4716 growth, OD600, 24 h; higher = more signal, called active from +8 up or from −8 down.
The nature of assay [13]: viability profiling in MM1S myeloma cells – cell-based, resazurin fluorescence, basal, 24 h, PK04 Diversity Set, profiling panel (AID 1174). Also: test concentration not given here. As to conditions: higher = more signal, called active from +8 up or from −8 down. On the technique in general: The colour change of resazurin is a common sign of viable cells or microbes.
In assay [14] the target is Dihydroorotate dehydrogenase (quinone), mitochondrial (Plasmodium falciparum (isolate 3D7)) (UniProt Q08210). The assay can be described thus: inhibition of P. falciparum DHODH – biochemical, C-terminal His tag, absorbance 600 nm, primary screen (AID 1175).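 Also: recombinant parasite enzyme with a five histidine tag at its C terminus; test concentration not given here.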 As to conditions: PfDHODH enzyme, DCIP absorbance 600 nm; higher = more signal, called active from +8 up or from −8 down.

A short description of assay [15]: inhibition of PAO1 biofilm formation – strain PAO1, LB-PBS medium, absorbance 600 nm, primary screen (AID 1176). Also: test concentration not given here. As to conditions: P. aeruginosa PAO1 growth/biofilm, A600, 12 h; higher = more signal.
Assay [16] in a line: growth modulation of vineyard yeast isolate – strain RM11-1a, OD600, basal, 24 h, primary screen (AID 1177).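 Also: cultures grown under basal conditions with no added stressor; test concentration not given here.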 As to conditions: S. cerevisiae RM11-1a growth, OD600, 24 h; higher = more signal, called active from +8 up or from −8 down.
A short description of assay [17]: growth of efflux-deficient E. coli DRC39 – strain DRC39, OD650, 24 h, E. coli filamentation inducers, primary screen (AID 1178).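 Also: growth measured as culture turbidity by optical density at 650 nm; test concentration not given here.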 The settings on record: E. coli DRC39 acrAB, higher = more signal, called active from +8 up or from −8 down.
The nature of assay [18]: growth of efflux-deficient E. coli DRC39 – strain DRC39, OD650, 48 h, E. coli filamentation inducers, primary screen (AID 1179).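 Also: screen aims at cell division blockers that make cells filament.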 The settings on record: E. coli DRC39 delta-acrAB growth, higher = more signal, called active from +8 up or from −8 down.
The nature of assay [19]: viability profiling in RPMI8226 myeloma cells – cell-based, resazurin fluorescence, basal, 24 h, PK04 Diversity Set, profiling panel (AID 1180).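 Also: RPMI8826 multiple myeloma cell line at 5000 cells per well; test concentration not given here.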 As to conditions: higher = more signal.
For assay [20], the target named is E3 ubiquitin-protein ligase XIAP (Homo sapiens) (UniProt P98170). The experiment in a line: small molecules binding XIAP protein – biophysical, small-molecule microarray, fluorescence 635 nm, primary screen (AID 1181).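 Also: score merges 667 nm emission and signal to noise over triplicate slides.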 As to conditions: higher = more signal.

Active and inactive are the calls of the source. Unless noted, no rule for the calls is given here.

Chain of Dihydroorotate dehydrogenase (quinone), mitochondrial (Plasmodium falciparum (isolate 3D7)) (Q08210 whole entry, looked up): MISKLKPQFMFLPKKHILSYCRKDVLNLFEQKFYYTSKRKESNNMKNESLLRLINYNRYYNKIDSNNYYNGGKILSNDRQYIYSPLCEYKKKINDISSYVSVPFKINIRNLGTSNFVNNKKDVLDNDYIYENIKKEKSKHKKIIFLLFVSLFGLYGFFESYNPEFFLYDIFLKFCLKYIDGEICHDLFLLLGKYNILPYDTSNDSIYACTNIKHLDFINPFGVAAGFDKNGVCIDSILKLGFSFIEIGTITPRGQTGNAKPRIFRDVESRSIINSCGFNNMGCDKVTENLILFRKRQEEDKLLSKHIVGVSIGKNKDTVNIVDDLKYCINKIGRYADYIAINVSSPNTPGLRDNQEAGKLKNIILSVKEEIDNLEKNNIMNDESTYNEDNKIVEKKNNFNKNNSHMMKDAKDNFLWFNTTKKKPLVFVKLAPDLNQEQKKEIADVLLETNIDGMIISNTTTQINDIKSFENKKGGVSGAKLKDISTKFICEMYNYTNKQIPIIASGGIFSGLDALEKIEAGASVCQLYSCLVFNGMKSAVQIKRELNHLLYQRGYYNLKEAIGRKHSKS
Chain of E3 ubiquitin-protein ligase XIAP (Homo sapiens) (P98170 whole entry, looked up): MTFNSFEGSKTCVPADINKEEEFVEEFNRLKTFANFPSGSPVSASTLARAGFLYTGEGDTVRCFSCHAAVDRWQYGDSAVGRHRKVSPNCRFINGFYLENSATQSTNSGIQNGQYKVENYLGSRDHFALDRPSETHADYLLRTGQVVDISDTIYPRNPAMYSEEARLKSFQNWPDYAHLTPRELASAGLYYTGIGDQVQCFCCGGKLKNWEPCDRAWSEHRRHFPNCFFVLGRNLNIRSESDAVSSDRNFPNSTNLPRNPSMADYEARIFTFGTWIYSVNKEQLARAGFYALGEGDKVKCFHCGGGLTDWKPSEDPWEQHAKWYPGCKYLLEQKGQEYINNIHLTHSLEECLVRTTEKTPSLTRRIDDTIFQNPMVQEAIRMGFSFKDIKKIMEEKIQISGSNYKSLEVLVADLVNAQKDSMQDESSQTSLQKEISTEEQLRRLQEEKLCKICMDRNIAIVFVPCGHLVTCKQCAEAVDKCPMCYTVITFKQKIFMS

Consider `O=C1C2=CC[C@H]3C(=O)N(C[C@@H]4CCCO4)C(=O)[C@H]3[C@H]2[C@H](O)[C@@H]2O[C@H]12`, for which the z-score was 0.144 in [1]; -0.579 in [2]; -0.228 in [3]; -3.11 in assay [4]; -3.32 in [5]; -0.549 in assay [6]. Further, the z-score in assay [7] was 0.465 (inactive); in assay [8] it was -0.836; in assay [9], -3.04; in assay [10], -0.824 (inactive); in [11], -0.154; in assay [12], -0.87 (inactive). The z-score in assay [13] is -4.71 (inactive); in assay [15], -0.343 (inactive); in [16], -0.511 (inactive); in assay [17] it was 0.0929 (inactive); in [18], 0.424 (inactive); in [19], -1.7. Moreover, the composite z-score in assay [14] is -0.619 (inactive); in [20] it was 0.204.
With `C#CCCCON=C1C[C@@H](O)[C@@H](O)[C@@H]2[C@@H]3C(=O)N(CC)C(=O)[C@@H]3CC[C@H]12`, the z-score is -0.662 in assay [1]; -0.751 in assay [2]; 0.0801 in assay [3]; 0.489 in assay [4]; 0.516 in assay [5]; -0.58 in [6]. Further, the z-score is -0.625 (inactive) in assay [7]; -0.569 in [8]; -0.533 in [9]; -0.479 (inactive) in [10]; -0.588 in [11]; 0.866 (inactive) in assay [12]. The z-score in [13] is -0.729 (inactive); in assay [15] it was -0.143 (inactive); in assay [16], -0.0584 (inactive); in [17], -0.312 (inactive); in assay [18], -0.241 (inactive); in assay [19], -1.09. For the same compound, the composite z-score was -0.0526 (inactive) in [14] and -0.114 in assay [20].
For `CCCNC(=O)OC[C@H]1O[C@H](CCON=C[C@@H](NS(=O)(=O)c2ccc(C)cc2)[C@H](C)C=CCC(=O)OC)C=C[C@@H]1Oc1ccc(OC)cc1`, the z-score in assay [1] is -0.321; in assay [2], 0.973; in assay [3], -1.18; in assay [4], -0.0312; in [5], -0.773; in assay [6] it was 0.421. Also, the z-score in [7] is -2.4 (inactive); in assay [8], -0.806; in assay [9], 0.364; in assay [10], 0.141 (inactive); in assay [11], -0.765; in assay [12] it was 0.0177 (inactive). Moreover, the z-score is 0.0958 (inactive) in [13]; 0.311 (inactive) in assay [15]; -0.803 (inactive) in [16]; 0.101 (inactive) in assay [17]; -0.138 (inactive) in [18]; 0.732 in [19]. The results for the composite z-score in [14] and in assay [20] were 0.216 (inactive) and -0.207, respectively.
Take `CCOC(=O)[C@H](CC(C)C)NC(=O)CCC1CC(OC(=O)NCCc2ccc(F)cc2)CC2(CCCC(COC(=O)NCc3cccc(C(F)(F)F)c3)O2)O1` (stereo not given in full): the z-score in assay [1] is -0.366; in assay [2], -0.289; in assay [3], -0.581; in assay [4], -3.37; in assay [5] it was 0.277; in [6], -0.471. Moreover, the z-score was -0.512 (inactive) in [7]; 0.652 in assay [8]; -0.0831 in assay [9]; -0.209 (inactive) in [10]; 0.0989 in [11]; 0.924 (inactive) in assay [12]. Further, the z-score in assay [13] is 0.0492 (inactive); in assay [15], 0.672 (inactive); in [16], 0.924 (inactive); in assay [17], 0.687 (inactive); in assay [18], 0.0609 (inactive); in assay [19], 0.15. The results for the composite z-score in [14] and in assay [20] were 0.324 (inactive) and -0.383, respectively.
For the compound `CCN1C(=O)[C@H]2[C@H]3[C@H](O)[C@H](O)CC(=NOCC(C)C)[C@H]3CC[C@H]2C1=O`, the z-score was -0.124 in assay [1]; -0.574 in [2]; -0.391 in assay [3]; 0.199 in [4]; 0.286 in assay [5]; -0.584 in assay [6]. Also, the z-score was -0.977 (inactive) in [7]; 0.0664 in [8]; -0.86 in assay [9]; -0.348 (inactive) in [10]; -0.259 in assay [11]; -0.36 (inactive) in [12]. Moreover, the z-score in assay [13] was -0.929 (inactive); in assay [15] it was -0.225 (inactive); in assay [16], -0.117 (inactive); in [17], 0.645 (inactive); in assay [18], 0.568 (inactive); in [19], -0.971. Besides, the results for the composite z-score in assay [14] and in assay [20] were -0.649 (inactive) and -0.122, respectively.
Turning to `CO[C@H]1COC(=O)[C@H](C)COC(=O)[C@H](C)NC(=O)CC=C[C@H]1C`, the z-score in assay [1] is -0.0718; in [2], 0.996; in assay [3], -0.248; in [4], 0.0627; in assay [5], 0.286; in assay [6], 0.708. For the same compound, the z-score was 0.475 (inactive) in assay [7]; -0.218 in assay [8]; 1.3 in assay [9]; 0.724 (inactive) in assay [10]; 0.377 in [11]; -1.32 (inactive) in assay [12]. The z-score in [13] is 1.13 (inactive); in assay [15], -0.826 (inactive); in assay [16], -0.419 (inactive); in assay [17] it was 0.91 (inactive); in [18], -0.193 (inactive); in assay [19], 1.03. Also, the values for the composite z-score in assay [14] and in assay [20] were 0.0315 (inactive) and -0.0525, respectively.
Turning to `C[C@H]1CC[C@H]2C(=O)N[C@H](Cc3ccccc3)C(=O)N2[C@@H]1c1ccccc1`, the z-score in assay [1] was -0.103; in assay [2], 0.283; in assay [3], 0.194; in assay [4], -0.643; in assay [5], 0.0185; in [6], 0.399. Besides, the z-score in [7] was -0.556 (inactive); in assay [8], 0.471; in [9], 1.28; in assay [10], -0.232 (inactive); in assay [11], -0.69; in [12], -0.512 (inactive). In addition, the z-score is -0.322 (inactive) in assay [13]; -0.327 (inactive) in assay [15]; 0.0033 (inactive) in assay [16]; 0.718 (inactive) in assay [17]; 0.295 (inactive) in assay [18]; -0.142 in [19]. In addition, the composite z-score in assay [14] is 0.868 (inactive); in assay [20], -0.24.
Consider `Cc1ccc2[nH]c3nc(CCCn4ccnc4-c4ccccc4)nnc3c2c1`, for which the z-score in assay [1] was 0.0515; in assay [2] it was 0.339; in assay [3] it was -0.18; in assay [4], 1.05; in assay [5], 0.392; in assay [6], -0.807. For the same compound, the z-score in assay [7] was 1.1 (inactive); in [8], 0.738; in assay [9], -0.867; in assay [10], 0.384 (inactive); in assay [11], -0.256; in [12] it was -0.104 (inactive). The z-score in [13] was -1.15 (inactive); in [15], 0.0737 (inactive); in assay [16], -0.212 (inactive); in assay [17] it was 0.164 (inactive); in [18], 0.183 (inactive); in assay [19], -0.976. Moreover, the composite z-score is 0.411 (inactive) in assay [14] and -0.119 in assay [20].
As for `C=CCOCC1CN2[C@@H](CC[C@@H](C)[C@@H]2c2ccc(Br)cc2)C(=O)O1` (stereo not given in full), the z-score in assay [1] is 0.124; in assay [2], 0.312; in [3], 0.289; in assay [4] it was -0.268; in assay [5], -0.0306; in assay [6], 0.506. Further, the z-score in assay [7] was -0.809 (inactive); in assay [8], -0.207; in assay [9], 0.672; in assay [10], 0.743 (inactive); in assay [11] it was 0.685; in assay [12] it was -0.139 (inactive). Moreover, the z-score in assay [13] is 0.824 (inactive); in [15], 0.013 (inactive); in assay [16], 1.14 (inactive); in [17] it was 0.622 (inactive); in [18] it was -0.0542 (inactive); in [19] it was 1.49. The composite z-score is -0.959 (inactive) in assay [14] and -0.184 in [20].
